Laboratory results taken from PMC7862700, “An all-to-all approach to the identification of sequence-specific readers for epigenetic DNA modifications on cytosine”.

Columns and labels:
Experiment in all cases: DAPPL (digital affinity profiling via proximity ligation, sequencing); 10 mM Tris-HCl pH 7.5, 50 mM NaCl, 1 mM DTT, 4% glycerol, room temperature, 30 min; GST-TFs on glutathione beads, 16-mer random dsDNA library, 0.1% formaldehyde crosslink after washing; high values mean tight binding
Conditions in all cases: protein: recombinant; tags: N-terminal GST; dsDNA, one strand shown
FLI1 = biological target: T1, FLI1 (Homo sapiens, UniProt Q01543 1-452)
T1 sequence: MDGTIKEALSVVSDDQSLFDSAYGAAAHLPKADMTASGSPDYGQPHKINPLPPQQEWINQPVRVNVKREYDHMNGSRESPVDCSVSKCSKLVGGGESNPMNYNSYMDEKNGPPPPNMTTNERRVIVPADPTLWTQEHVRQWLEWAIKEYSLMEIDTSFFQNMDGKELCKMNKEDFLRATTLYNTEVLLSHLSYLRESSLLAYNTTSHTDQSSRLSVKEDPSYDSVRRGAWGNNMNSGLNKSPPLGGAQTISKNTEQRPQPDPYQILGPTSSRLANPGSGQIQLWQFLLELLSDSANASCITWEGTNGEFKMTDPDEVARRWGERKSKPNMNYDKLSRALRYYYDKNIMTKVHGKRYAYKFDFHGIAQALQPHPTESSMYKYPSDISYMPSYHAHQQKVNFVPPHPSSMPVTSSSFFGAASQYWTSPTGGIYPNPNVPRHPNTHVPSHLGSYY
Outline: (§1)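 Human transcription factors fused to GST were expressed in yeast, captured on glutathione beads, given DNA barcodes and pooled with a GST-only negative control. Pools were incubated with 200 nmole of a 16-mer random double-stranded DNA library in Tris/NaCl/DTT/glycerol buffer at room temperature for 30 min. They were then washed, crosslinked with 0.1% formaldehyde, proximity-ligated (BsaI/T4 ligase, 1 h, 37 °C), PCR-amplified and sequenced on an Illumina NextSeq500. Binding signal is each 6-mer's read frequency for a factor divided by its frequency for the GST control.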

ELK1 = biological target: T2, ELK1 (Homo sapiens, UniProt P19419 1-428)
T2 sequence: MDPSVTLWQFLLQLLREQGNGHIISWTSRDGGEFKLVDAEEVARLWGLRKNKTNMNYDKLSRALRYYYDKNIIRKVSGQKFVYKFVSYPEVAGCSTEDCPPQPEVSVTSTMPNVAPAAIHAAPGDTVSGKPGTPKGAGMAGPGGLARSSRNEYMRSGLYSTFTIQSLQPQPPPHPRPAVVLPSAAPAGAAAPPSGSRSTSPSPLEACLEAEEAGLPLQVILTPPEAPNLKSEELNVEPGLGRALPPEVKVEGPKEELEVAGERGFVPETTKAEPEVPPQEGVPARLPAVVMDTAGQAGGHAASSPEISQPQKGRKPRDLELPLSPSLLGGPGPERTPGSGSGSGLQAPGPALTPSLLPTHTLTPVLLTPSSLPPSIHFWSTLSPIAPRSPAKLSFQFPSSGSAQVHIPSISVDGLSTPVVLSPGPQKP
Outline: as §1

GABPA = biological target: T3, GABPA (Homo sapiens, UniProt Q06546 1-454)
T3 sequence: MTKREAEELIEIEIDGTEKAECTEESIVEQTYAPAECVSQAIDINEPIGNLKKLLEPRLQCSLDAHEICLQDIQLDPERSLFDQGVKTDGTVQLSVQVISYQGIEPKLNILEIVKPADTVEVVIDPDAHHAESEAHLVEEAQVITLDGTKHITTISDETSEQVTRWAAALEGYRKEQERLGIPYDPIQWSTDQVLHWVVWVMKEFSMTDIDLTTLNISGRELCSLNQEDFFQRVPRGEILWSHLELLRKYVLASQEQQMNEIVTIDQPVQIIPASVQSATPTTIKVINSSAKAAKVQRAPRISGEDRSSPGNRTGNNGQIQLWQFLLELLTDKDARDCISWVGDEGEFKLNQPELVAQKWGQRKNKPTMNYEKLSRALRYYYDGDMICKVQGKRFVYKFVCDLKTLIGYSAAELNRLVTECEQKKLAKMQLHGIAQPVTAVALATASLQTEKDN
Outline: as §1

ERG = biological target: T4, ERG (Homo sapiens, UniProt P11308 1-479)
T4 sequence: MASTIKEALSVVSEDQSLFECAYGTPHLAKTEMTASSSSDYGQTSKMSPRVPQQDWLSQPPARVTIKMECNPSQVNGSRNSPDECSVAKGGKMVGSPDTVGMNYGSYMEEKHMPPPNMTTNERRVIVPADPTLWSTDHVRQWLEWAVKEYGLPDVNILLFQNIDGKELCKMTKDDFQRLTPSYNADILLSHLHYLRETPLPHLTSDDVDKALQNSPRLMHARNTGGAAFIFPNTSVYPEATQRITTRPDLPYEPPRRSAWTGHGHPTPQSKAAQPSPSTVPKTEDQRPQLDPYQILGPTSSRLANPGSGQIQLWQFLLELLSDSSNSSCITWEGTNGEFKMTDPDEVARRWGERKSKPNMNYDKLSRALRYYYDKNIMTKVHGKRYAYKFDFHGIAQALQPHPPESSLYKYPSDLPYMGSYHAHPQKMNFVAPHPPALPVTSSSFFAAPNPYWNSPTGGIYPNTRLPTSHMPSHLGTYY
Outline: as §1

ELF1 = ELF1 (Homo sapiens, UniProt P32519 1-619)
ELF1, sequence (P32519 whole entry): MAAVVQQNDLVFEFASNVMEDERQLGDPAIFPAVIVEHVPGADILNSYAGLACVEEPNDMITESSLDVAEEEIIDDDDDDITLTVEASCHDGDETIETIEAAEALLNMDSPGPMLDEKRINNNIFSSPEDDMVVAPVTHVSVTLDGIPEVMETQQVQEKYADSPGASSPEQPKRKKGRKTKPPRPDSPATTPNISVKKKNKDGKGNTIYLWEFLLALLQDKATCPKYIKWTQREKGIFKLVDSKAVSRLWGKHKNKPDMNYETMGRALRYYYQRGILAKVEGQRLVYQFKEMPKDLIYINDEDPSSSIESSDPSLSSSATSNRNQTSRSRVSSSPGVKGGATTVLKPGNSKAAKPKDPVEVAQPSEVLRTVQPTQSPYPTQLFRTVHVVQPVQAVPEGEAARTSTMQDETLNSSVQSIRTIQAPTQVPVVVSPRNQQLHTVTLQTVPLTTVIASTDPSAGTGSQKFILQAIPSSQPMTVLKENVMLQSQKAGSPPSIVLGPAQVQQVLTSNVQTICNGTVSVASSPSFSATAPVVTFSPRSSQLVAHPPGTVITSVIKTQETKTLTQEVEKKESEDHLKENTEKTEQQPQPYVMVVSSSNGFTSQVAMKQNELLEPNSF
Outline: as §1

EHF = biological target: T5, EHF (Homo sapiens, UniProt Q9NZC4 1-300)
T5 sequence: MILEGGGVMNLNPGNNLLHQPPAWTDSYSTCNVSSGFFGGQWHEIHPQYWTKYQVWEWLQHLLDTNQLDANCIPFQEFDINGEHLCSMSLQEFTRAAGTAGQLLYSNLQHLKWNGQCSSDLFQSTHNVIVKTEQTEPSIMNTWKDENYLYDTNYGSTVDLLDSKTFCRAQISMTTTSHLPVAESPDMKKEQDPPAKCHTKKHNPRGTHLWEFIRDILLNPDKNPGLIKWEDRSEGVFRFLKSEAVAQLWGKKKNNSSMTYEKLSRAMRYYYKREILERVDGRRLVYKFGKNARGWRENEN
Outline: as §1

SPI1 = SPI1 (Homo sapiens, UniProt P17947 1-270)
Outline: as §1

SPIB = SPIB (Homo sapiens, UniProt Q01892 1-262)
SPIB, sequence (Q01892 whole entry): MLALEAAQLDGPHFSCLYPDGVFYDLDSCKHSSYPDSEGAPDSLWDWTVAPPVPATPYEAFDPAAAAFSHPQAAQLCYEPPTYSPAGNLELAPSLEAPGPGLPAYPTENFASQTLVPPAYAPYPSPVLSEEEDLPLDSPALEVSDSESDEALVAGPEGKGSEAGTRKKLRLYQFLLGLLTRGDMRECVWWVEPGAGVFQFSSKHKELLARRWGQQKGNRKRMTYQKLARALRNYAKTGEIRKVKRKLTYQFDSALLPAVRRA
Outline: as §1

ELK3 = biological target: T6, ELK3 (Homo sapiens, UniProt P41970 1-407)
T6 sequence: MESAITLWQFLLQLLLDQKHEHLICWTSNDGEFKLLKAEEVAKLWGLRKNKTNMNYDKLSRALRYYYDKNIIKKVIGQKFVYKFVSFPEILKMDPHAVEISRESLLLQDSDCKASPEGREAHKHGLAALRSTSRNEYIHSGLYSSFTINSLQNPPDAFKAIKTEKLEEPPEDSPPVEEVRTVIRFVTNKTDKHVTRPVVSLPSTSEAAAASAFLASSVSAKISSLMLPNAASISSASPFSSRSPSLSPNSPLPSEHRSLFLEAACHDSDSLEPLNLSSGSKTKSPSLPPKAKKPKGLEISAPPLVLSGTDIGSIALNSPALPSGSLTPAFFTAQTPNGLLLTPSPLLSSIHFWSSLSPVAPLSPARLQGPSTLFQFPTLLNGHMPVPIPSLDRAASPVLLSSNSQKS
Outline: as §1

Sequence	binding signal (FLI1)	binding signal (ELK1)	binding signal (GABPA)	binding signal (ERG)	binding signal (ELF1)	binding signal (EHF)	binding signal (SPI1)	binding signal (SPIB)	binding signal (ELK3)
CACATT	1.3 fold enrichment (6-mer frequency, TF over GST control)	1.16 fold enrichment (6-mer frequency, TF over GST control)	1.2 fold enrichment (6-mer frequency, TF over GST control)	1.15 fold enrichment (6-mer frequency, TF over GST control)	1.21 fold enrichment (6-mer frequency, TF over GST control)	1.23 fold enrichment (6-mer frequency, TF over GST control)	1.14 fold enrichment (6-mer frequency, TF over GST control)	1.12 fold enrichment (6-mer frequency, TF over GST control)	1.13 fold enrichment (6-mer frequency, TF over GST control)
CTTTCT	1.6 fold enrichment (6-mer frequency, TF over GST control)	1.6 fold enrichment (6-mer frequency, TF over GST control)	1.5 fold enrichment (6-mer frequency, TF over GST control)	1.53 fold enrichment (6-mer frequency, TF over GST control)	1.55 fold enrichment (6-mer frequency, TF over GST control)	1.53 fold enrichment (6-mer frequency, TF over GST control)	1.67 fold enrichment (6-mer frequency, TF over GST control)	1.48 fold enrichment (6-mer frequency, TF over GST control)	1.65 fold enrichment (6-mer frequency, TF over GST control)
CATGAT	1.15 fold enrichment (6-mer frequency, TF over GST control)	1.06 fold enrichment (6-mer frequency, TF over GST control)	1.19 fold enrichment (6-mer frequency, TF over GST control)	1.03 fold enrichment (6-mer frequency, TF over GST control)	1.09 fold enrichment (6-mer frequency, TF over GST control)	1.09 fold enrichment (6-mer frequency, TF over GST control)	1.03 fold enrichment (6-mer frequency, TF over GST control)	1.04 fold enrichment (6-mer frequency, TF over GST control)	1.19 fold enrichment (6-mer frequency, TF over GST control)
TGCACC	1.12 fold enrichment (6-mer frequency, TF over GST control)	1.16 fold enrichment (6-mer frequency, TF over GST control)	1.25 fold enrichment (6-mer frequency, TF over GST control)	1.09 fold enrichment (6-mer frequency, TF over GST control)	1.2 fold enrichment (6-mer frequency, TF over GST control)	1.25 fold enrichment (6-mer frequency, TF over GST control)	1.16 fold enrichment (6-mer frequency, TF over GST control)	1.15 fold enrichment (6-mer frequency, TF over GST control)	1.16 fold enrichment (6-mer frequency, TF over GST control)
CCTGAA	1.35 fold enrichment (6-mer frequency, TF over GST control)	1.39 fold enrichment (6-mer frequency, TF over GST control)	1.39 fold enrichment (6-mer frequency, TF over GST control)	1.41 fold enrichment (6-mer frequency, TF over GST control)	1.35 fold enrichment (6-mer frequency, TF over GST control)	1.33 fold enrichment (6-mer frequency, TF over GST control)	1.35 fold enrichment (6-mer frequency, TF over GST control)	1.42 fold enrichment (6-mer frequency, TF over GST control)	1.32 fold enrichment (6-mer frequency, TF over GST control)
TGCACT	1.37 fold enrichment (6-mer frequency, TF over GST control)	1.58 fold enrichment (6-mer frequency, TF over GST control)	1.4 fold enrichment (6-mer frequency, TF over GST control)	1.43 fold enrichment (6-mer frequency, TF over GST control)	1.42 fold enrichment (6-mer frequency, TF over GST control)	1.3 fold enrichment (6-mer frequency, TF over GST control)	1.68 fold enrichment (6-mer frequency, TF over GST control)	1.21 fold enrichment (6-mer frequency, TF over GST control)	1.26 fold enrichment (6-mer frequency, TF over GST control)
CGGAAA	1.89 fold enrichment (6-mer frequency, TF over GST control)	2.13 fold enrichment (6-mer frequency, TF over GST control)	1.88 fold enrichment (6-mer frequency, TF over GST control)	2.63 fold enrichment (6-mer frequency, TF over GST control)	1.87 fold enrichment (6-mer frequency, TF over GST control)	2.31 fold enrichment (6-mer frequency, TF over GST control)	1.89 fold enrichment (6-mer frequency, TF over GST control)	2.22 fold enrichment (6-mer frequency, TF over GST control)	2.28 fold enrichment (6-mer frequency, TF over GST control)
